GSTO1 counter = blocks human GSTO1 in RBBP9 counter-screen; P78417; recombinant GSTO1, activity-based probe fluorescence polarization; 1.1% of 300,000 active; AID 1974; inhibition, % at 5.96 µM;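 active = inhibition above the campaign mean inhibition plus 3 SD, cut at about 35% in these data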;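 also: 0% = GSTO1-1 with DMSO and 100% = wells lacking GSTO1-1 enzyme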
PME-1 inh = blocks human protein phosphatase methylesterase 1. Q9Y570. recombinant PME-1, FP-Rh probe fluorescence polarization. inhibition, % at 5.9 µM. 0.53% of 320,000 active. AID 2130;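 active = inhibition above the campaign mean of all compounds plus 3 SD, cut at about 26% in these data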;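 also: competitive labeling of PME-1 active site by serine hydrolase directed probe; 0% = PME-1 with DMSO and 100% = wells lacking PME-1 enzyme; inhibitors block probe labeling so polarization falls and inhibition rises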
LYPLA2 inh = counter-screen for PME1 inhibitors: inhibitors of human LYPLA2 | O95372 | recombinant LYPLA2, FP-Rh probe fluorescence polarization | inhibition, % at 5.9 µM | 0.38% of 320,000 active;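 active = inhibition above the screen-wide mean plus 3 SD, limit set per campaign, cut at about 26% in these data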;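 also: 0% = LYPLA2 with DMSO and 100% = wells lacking LYPLA2 enzyme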
LYPLA1 counter = blocks human lysophospholipase 1, a PME1 counter-screen; O75608; recombinant LYPLA1, FP-Rh probe fluorescence polarization; inhibition, % at 5.9 µM; 0.16% of 320,000 active; AID 2174;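 active = inhibition above the mean of all tested compounds plus 3 SD, set per campaign, cut at about 14% in these data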;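 also: inhibitors block serine hydrolase probe labeling of LYPLA1 so polarization falls; 0% = enzyme with DMSO and 100% = wells lacking LYPLA1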
PAD4 inh = PAD4 (human) enzyme inhibition; AID 485272; recombinant PAD4, RCA probe fluorescence polarization; inhibition, % at 6.36 µM; 0.41% of 330,000 active;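 active = percent inhibition above a cutoff equal to the mean of all tested compounds plus 3 SD, cut at about 15% in these data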;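 also: 0% = PAD4 with RCA probe and DMSO and 100% = probe without PAD4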
Target sequence (Q9UM07 whole entry, looked up): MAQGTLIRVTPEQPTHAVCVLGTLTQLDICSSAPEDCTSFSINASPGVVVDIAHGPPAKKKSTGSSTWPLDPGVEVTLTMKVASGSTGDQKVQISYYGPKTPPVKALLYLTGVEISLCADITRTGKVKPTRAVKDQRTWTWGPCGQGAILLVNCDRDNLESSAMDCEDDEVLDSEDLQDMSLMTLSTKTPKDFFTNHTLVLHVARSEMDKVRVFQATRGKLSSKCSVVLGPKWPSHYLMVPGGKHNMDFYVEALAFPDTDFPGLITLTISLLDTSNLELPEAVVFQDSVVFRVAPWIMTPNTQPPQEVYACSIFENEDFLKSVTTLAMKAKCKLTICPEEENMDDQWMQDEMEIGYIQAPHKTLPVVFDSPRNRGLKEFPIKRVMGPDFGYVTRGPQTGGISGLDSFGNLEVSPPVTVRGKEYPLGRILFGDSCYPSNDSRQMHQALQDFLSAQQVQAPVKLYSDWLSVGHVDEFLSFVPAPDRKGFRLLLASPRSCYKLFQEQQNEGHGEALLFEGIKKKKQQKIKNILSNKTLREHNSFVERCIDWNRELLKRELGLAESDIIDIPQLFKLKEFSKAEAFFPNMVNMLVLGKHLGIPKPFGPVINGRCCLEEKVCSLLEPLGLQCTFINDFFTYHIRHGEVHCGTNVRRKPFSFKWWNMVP
Fam108B inh = counter-screen for RBBP9 inhibitors: inhibitors of mouse Fam108B | recombinant Fam108B, FP-Rh probe fluorescence polarization | inhibition, % at 9.51 µM | 0.33% of 300,000 active | AID 1947;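 active = inhibition above the screen mean inhibition plus 3 SD, computed separately per campaign, cut at about 18% in these data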;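 also: inhibitors lower polarization as less probe binds the enzyme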
Numbers without * were called inactive; x = not tested or not shown. Sampled rows, rich in hits. Any-hit rate of the full collection: about 1.8%.

SMILES	GSTO1 counter	PME-1 inh	LYPLA2 inh	LYPLA1 counter	PAD4 inh	Fam108B inh
Nc1c(C(=O)Nc2nc3ccccc3s2)sc2nc(-c3cccs3)ccc12	9	34*	-6	-13	3	8
COc1cc(/C=N/NC(=S)Nc2cccc(S(=O)(=O)N(C)C)c2)ccc1O	5	39*	2	-5	-5	5
O=C(N/N=C/c1sc(N2CCOCC2)nc1-c1ccccc1)c1ccccc1O	-3	51*	-9	-4	-3	15
CC(C)CC(=O)Nc1ccc(C(=O)CN2C(=O)NC3(CCOc4ccccc43)C2=O)cc1 (stereo not drawn)	-8	-7	-5	-2	-5	-4
CC(CCc1ccccc1)NC(=O)C(=O)c1c[nH]c2ccccc12 (stereo not drawn)	0	-5	-4	-6	-3	-7
Cc1occc1-c1nnc(SCCCC(=O)c2ccc(F)cc2)n1C	11	-3	2	0	2	4
CCOC(=O)c1c2c(n(C)c1C)C(=O)C(=O)c1ccc(Br)cc1-2	72*	25	-4	-2	-3	16
CC(C)(C)OC(=O)C[C@H]1C/C=C\C[C@@H](CC(=O)N(CCO)Cc2ccccc2)C(=O)N[C@H](Cc2c[nH]c3ccccc23)COC1=O	x	x	x	x	3	x
COc1cc(NC2CCCCC2O)c2nc(-c3ccc(Cl)cc3)ccc2c1 (stereo not drawn)	52*	16	11	2	11	11
CC(=O)Oc1c(I)cc(I)cc1C(=O)Nc1ccc(Cl)cc1	-17	61*	-23	-13	3	-1
O=C(CSc1nnc(CNC(=O)c2ccccc2)o1)NCc1ccc2c(c1)OCO2	-10	0	-15	-1	-3	1
COc1ccc(C(=O)OCC(=O)NC(=O)NC2CCCC2)cc1OC	x	3	-4	0	0	x
CC(C)C[C@H](NS(=O)(=O)c1ccc(Br)cc1)C(=O)O	2	-8	0	1	6	-4
O=C(NCCCN1CCCC1=O)Nc1ccc([N+](=O)[O-])cc1	-7	1	-1	1	-2	-2
O=C1c2ccccc2-c2cccc(C(=O)N3CCCCC3)c21	7	7	1	1	2	1
Nc1ccc(Br)c2c1C(=O)c1ccccc1C2=O	10	26*	3	4	4	1
COC(=O)c1c(NC(=O)C2CCCCC2C(=O)O)sc2c1CCCCC2 (stereo not drawn)	23	3	-2	-2	-3	-2
CCOc1cc(/C=N/Nc2nc(-c3cccc(S(=O)(=O)N4CCCC4)c3)cs2)ccc1O	-3	24	0	-14	-3	18
O=C(COc1ccc(Br)cc1Cl)NC(=O)Nc1ccc2c(c1)OCCO2	0	5	1	-2	2	2
O=C1/C(=C/Nc2ccc3c(c2)OCO3)CCc2ccccc21	14	30*	15	2	0	12
O=C1CCCC2=C1C(c1ccc(O)c(O)c1)c1c(ccc3ncccc13)N2 (stereo not drawn)	75*	-22	-27	-14	-9	-3
CN1CCN(c2ccc(NC(=O)c3ccc(C(F)(F)F)cc3)cn2)CC1	1	-1	-1	-2	-1	2
CC(Cl)C(=O)c1c[nH]c2ccccc12 (stereo not drawn)	37*	0	-4	0	4	0
COc1ccc(OC)c(NC(=O)c2cc(S(=O)(=O)NCc3ccco3)ccc2F)c1	36*	7	-4	-4	-1	2
CC#CCN1c2ccccc2[C@]23C[C@@H](C(=O)OC)N(C(=O)c4cc(C)oc4C)C2=NC(C(=O)OC)=C(C(=O)OC)[C@H]13	2	28*	3	1	-1	0
SMILES	GSTO1 counter	PME-1 inh	LYPLA2 inh	LYPLA1 counter	PAD4 inh	Fam108B inh
O=C(CCl)Nc1cn(-c2ccccc2)nc1-c1ccccc1	51*	-2	-6	-4	4	-6
Cc1ccc(NS(=O)(=O)c2ccc3c(c2)oc(=O)n3C)cc1C	37*	-1	-2	5	-1	3
O=C(c1cccc([N+](=O)[O-])c1)c1ccc2c(c1)C(=O)N(c1c[nH]c(=O)[nH]c1=O)C2=O	-10	-2	0	-3	-3	0
COc1ccc(-c2nc(CS(=O)CC(=O)NCc3ccc(Cl)cc3)c(C)o2)cc1OC (stereo not drawn)	3	-2	7	-3	2	-2
O=C(O)c1cc(S(=O)(=O)N2CC=C(c3ccccc3)CC2)ccc1O	x	3	-3	-3	-2	x
CCOc1ccc(NS(=O)(=O)c2ccc3c(c2)oc(=O)n3C)cc1	36*	2	3	2	-1	-1
COc1ccc(N2C(=O)CC(N3CCN(c4ccc(C(=O)c5cccnc5)cc4)CC3)C2=O)cc1 (stereo not drawn)	0	-4	23	6	-2	0
Cc1c(C(=O)N/N=C/c2ccc(O)c(Br)c2)sc(N)c1C#N	-23	29*	4	-1	-10	7
CCCCC1=CC2=CC(=O)C(C)(OC(=O)c3ccc(Cl)nc3)C(=O)C2=CO1 (stereo not drawn)	26	23	20	20*	20*	7
CCOC(=O)c1c(OCC)[nH]c2c1cc(O)c1ccccc12	34	39*	-4	-6	-13	9
CCOC(=O)NNc1ccc2nonc2c1[N+](=O)[O-]	89*	4	3	-3	51*	12
CCOc1cc(/C=N/NC(=O)c2cc(C)n(-c3ccc(F)cc3)c2C)ccc1O	23	17	1	-4	0	5
COc1ccccc1-c1nnc(Nc2nc3c(OC)cccc3s2)o1	-11	31*	-2	1	-5	8
Cc1ccc(NC(=O)COC(=O)c2ccc([N+](=O)[O-])s2)c(C)c1	35*	0	3	-3	-10	3
Nc1c(C(=O)Nc2ccccc2)sc2nc(-c3ccco3)ccc12	8	56*	2	-11	-4	4
CCCC(=O)NC(c1ccccc1Cl)c1c(O)ccc2ccccc12 (stereo not drawn)	1	61*	-6	0	-1	0
Cc1ccc(C)c(-n2ccnc2SCC(=O)c2c(N)n(C3CC3)c(=O)[nH]c2=O)c1	x	2	0	6	6	x
O=C(O)COc1cccc(/C=C2/SC(=S)N(Cc3ccccc3)C2=O)c1	-8	-8	2	-3	-4	-11
COCCCNC(=O)CN1C(=O)CSc2ncccc21	2	-2	-1	1	-4	-1
Cc1ccc(Nc2nnc(-c3ccc(N4CCOCC4)c([N+](=O)[O-])c3)c3ccccc23)cc1	-6	48*	-15	-11	0	5
CCN(CC)C(=S)Sc1c(-c2ccccc2)c2cc(Cl)ccc2[nH]c1=O	-2	35*	-3	-3	2	9
CN(C)C(=O)CN1CCN(C(=O)CCl)CC1	61*	-6	-1	-3	-5	2
CC(NC(=O)c1ccc(NC(=O)CC2SC(N3CCCC3)=NC2=O)cc1)c1ccc(S(N)(=O)=O)cc1 (stereo not drawn)	6	1	7	6	-4	1

From PubChem BioAssay
